Assay results from PubChem BioAssay.

Key:
[1] = yeast AGP1-GFP fluorescence change, single-dose – cell-based, flow cytometry, S. cerevisiae, cherry picks, confirmation (AID 2273;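 active means GFP response above 150% of the DMSO level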;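 further: median GFP channel fluorescence over the whole cell population gate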); details: S. cerevisiae AGP1-GFP strain, 3 h, at 10 µM
[2] = biological target: Integrin beta-1 (Homo sapiens) + Integrin alpha-4 (Homo sapiens) (UniProt P13612+P05556); experiment: alpha4beta1 integrin LIBS antibody binding reduction – U937 cells, HUTS-21 mAb, flow cytometry, validation set, VLA-4 allosteric modulator project, pilot screen (AID 2674;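 active means inhibition above 50%, about 3 SD of the validation set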;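 further: antibody binding induced by the VLA-4 ligand LDV present at three times its Kd; 0% = LDV ligand with antibody and no compound and 100% = antibody without LDV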); details: HUTS-21 LIBS mAb binding, at 6.7 µM, hits give high values, binding induced by LDV ligand
Sequence of Integrin beta-1 (Homo sapiens) + Integrin alpha-4 (Homo sapiens) (P05556 whole entry, looked up): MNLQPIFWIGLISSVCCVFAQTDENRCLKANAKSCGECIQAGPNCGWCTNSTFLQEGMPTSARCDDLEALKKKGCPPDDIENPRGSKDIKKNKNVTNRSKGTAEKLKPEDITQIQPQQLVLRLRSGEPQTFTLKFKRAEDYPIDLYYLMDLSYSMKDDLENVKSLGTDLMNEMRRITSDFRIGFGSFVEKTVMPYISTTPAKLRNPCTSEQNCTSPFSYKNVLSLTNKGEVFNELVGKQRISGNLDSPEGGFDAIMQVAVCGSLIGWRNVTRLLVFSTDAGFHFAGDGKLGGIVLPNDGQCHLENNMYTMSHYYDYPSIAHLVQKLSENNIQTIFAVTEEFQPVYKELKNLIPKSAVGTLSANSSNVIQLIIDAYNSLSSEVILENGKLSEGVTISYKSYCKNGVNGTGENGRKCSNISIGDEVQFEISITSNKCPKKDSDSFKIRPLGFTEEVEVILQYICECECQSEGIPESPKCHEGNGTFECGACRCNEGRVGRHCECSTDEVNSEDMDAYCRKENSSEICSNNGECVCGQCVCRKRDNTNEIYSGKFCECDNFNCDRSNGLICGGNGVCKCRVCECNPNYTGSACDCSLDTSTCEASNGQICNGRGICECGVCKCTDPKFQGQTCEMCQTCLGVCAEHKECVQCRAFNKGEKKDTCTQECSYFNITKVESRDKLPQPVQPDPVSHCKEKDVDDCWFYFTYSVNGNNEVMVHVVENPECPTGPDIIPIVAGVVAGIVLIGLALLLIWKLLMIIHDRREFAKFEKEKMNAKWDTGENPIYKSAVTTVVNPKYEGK
Sequence of Integrin beta-1 (Homo sapiens) + Integrin alpha-4 (Homo sapiens) (P13612 whole entry, looked up): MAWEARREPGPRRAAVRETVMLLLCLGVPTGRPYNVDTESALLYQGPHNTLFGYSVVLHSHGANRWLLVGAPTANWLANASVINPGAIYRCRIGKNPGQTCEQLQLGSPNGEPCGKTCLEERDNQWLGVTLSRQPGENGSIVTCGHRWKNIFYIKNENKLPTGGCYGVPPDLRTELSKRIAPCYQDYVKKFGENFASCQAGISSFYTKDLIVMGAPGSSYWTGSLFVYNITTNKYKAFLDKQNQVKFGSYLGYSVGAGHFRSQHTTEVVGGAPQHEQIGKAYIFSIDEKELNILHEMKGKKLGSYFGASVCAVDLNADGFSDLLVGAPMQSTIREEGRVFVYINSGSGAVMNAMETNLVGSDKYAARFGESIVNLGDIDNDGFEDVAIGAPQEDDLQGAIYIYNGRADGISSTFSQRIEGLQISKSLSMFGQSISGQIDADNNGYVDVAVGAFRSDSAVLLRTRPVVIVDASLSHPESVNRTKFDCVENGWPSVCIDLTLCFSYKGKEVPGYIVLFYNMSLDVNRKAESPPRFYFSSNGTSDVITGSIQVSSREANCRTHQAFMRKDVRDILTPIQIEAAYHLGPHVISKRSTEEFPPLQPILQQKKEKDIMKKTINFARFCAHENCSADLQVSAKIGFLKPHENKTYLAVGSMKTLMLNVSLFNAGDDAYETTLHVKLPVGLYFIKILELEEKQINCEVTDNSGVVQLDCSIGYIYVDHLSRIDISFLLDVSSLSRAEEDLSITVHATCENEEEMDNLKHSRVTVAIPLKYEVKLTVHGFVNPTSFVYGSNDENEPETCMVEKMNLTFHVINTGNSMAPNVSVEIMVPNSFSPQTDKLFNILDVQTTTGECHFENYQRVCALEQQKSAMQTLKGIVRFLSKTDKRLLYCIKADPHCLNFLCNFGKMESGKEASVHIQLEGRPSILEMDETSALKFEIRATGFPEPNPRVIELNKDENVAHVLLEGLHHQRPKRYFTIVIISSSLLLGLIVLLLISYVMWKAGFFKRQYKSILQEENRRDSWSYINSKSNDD

[3] = calorie-restriction mimetic ROS inhibitors, yeast – validation compound set, pilot screen (AID 2706;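 active means superoxide response below 65% of plate, a cut near 3 SD across the whole screen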;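 further: yeast exposed to compound for one week at 30 degrees C before staining; 100% = mean of all compound wells on the same plate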); details: S. cerevisiae aging, superoxide DHE fluorescence; at 10 µM; hits give low values
[4] = biological target: Beta-adrenergic receptor kinase 1 (Homo sapiens) (UniProt P25098); experiment: GRK2 binders displacing RNA aptamer, biochemical, validation, human GRK2, bead flow cytometry (AID 488806;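 active means aptamer binding inhibition above 30%, about 3 SD of noise from non-fluorescent compounds; inactive means inhibition at or below 30%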); details: bead-bound GRK2, FAM-aptamer displacement, at 10 µM, hits give high values
Sequence of Beta-adrenergic receptor kinase 1 (Homo sapiens) (P25098 whole entry, looked up): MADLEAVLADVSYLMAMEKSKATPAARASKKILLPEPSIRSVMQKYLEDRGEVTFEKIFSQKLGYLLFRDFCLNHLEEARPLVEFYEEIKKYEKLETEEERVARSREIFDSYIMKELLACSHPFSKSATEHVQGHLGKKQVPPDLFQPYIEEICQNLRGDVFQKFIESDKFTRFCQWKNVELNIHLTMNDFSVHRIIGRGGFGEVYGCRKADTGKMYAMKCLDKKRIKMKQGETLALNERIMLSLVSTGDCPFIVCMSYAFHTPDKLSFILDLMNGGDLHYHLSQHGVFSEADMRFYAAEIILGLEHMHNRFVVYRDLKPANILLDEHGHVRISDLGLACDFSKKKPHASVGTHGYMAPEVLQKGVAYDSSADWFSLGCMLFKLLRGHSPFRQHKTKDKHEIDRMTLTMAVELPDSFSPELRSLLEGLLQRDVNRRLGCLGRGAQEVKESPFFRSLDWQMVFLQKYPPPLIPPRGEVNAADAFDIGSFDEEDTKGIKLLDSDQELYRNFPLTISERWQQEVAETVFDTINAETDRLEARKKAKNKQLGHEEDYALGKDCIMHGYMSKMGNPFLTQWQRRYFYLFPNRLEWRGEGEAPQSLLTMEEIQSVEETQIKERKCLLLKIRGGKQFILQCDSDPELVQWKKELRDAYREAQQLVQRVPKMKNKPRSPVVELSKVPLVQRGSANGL

[5] = biological target: Beta-2 adrenergic receptor (Homo sapiens) (UniProt P07550); experiment: agonist-induced loss of surface beta2AR – cell-based, FAP fluorogen, flow cytometry, validation set, pilot screen (AID 504459;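 active means percent response above 42, roughly 3 SD of non-fluorescent test compounds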;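 further: agonist-driven loss of surface beta2AR via internalization measured by FAP dye flow cytometry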); details: Am2.2-beta2AR cells, at 10 µM, hits give high values
Sequence of Beta-2 adrenergic receptor (Homo sapiens) (P07550 whole entry, looked up): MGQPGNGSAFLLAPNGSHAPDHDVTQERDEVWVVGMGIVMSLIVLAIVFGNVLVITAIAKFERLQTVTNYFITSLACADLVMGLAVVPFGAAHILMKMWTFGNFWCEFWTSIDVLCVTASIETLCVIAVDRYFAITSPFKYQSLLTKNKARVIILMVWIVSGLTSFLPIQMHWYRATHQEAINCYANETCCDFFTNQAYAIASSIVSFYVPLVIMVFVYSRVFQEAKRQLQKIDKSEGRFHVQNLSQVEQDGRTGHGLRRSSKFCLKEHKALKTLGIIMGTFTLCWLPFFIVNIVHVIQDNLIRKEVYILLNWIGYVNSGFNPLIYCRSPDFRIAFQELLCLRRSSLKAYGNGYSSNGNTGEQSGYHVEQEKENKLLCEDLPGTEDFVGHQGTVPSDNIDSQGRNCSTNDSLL

[6] = biological target: AP-2 complex subunit beta (Homo sapiens) (UniProt P63010); experiment: beta-arrestin/AP2 interaction blockers – biochemical, validation set, GST-AP2 beads, flow cytometry, pilot screen (AID 504541;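 active means inhibition above 54%, about 3 SD of non-fluorescent compounds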;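 further: AP2 carries R879A mutation and is captured from E. coli lysate; bead-bound FITC arrestin peptide fluorescence measuring arrestin peptide binding to AP2; 0% = DMSO wells and 100% = excess unlabeled arrestin peptide control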); details: FITC arrestin peptide, at 10 µM, hits give high values, AP2 beta2 appendage fragment, R879A mutant
Sequence of AP-2 complex subunit beta (Homo sapiens) (P63010 whole entry, looked up, the tested form may be a part, one chain of several): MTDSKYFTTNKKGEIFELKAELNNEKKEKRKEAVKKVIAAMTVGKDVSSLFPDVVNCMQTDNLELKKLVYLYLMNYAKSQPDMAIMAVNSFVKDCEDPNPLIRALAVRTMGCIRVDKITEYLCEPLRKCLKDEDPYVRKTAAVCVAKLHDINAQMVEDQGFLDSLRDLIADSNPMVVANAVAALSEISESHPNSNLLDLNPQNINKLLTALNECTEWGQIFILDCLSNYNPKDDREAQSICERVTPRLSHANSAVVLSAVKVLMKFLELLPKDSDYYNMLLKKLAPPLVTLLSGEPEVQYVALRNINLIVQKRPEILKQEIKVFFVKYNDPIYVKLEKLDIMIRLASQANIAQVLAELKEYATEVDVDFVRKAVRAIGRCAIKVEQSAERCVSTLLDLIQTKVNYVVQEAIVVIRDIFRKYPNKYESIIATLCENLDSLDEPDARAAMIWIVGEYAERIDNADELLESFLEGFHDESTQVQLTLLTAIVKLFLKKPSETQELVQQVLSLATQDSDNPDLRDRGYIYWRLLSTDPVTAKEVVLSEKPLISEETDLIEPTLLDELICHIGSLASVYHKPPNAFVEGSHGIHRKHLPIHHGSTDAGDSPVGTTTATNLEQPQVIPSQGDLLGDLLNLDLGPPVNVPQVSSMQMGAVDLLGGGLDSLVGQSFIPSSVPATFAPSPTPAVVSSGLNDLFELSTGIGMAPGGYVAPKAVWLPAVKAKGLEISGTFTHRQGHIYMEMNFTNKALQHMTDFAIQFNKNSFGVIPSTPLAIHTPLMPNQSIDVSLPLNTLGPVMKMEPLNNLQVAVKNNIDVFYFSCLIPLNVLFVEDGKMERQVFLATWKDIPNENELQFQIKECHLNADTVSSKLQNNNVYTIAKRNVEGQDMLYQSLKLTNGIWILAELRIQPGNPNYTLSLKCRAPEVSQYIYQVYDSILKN

[7] = cytosolic pH regulators acting via V-ATPase – S. cerevisiae, pHLuorin, HTS validation (AID 504600); details: V-ATPase proton transport, at 10 µM, hits give high values;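 further: plate controls were DMSO for no effect and reference compound for full effect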
[8] = test system: anti-desmoglein-3 scFv antibody binding to human DSG3; experiment: blockers of pathogenic pemphigus antibody–desmoglein-3 binding – biochemical, validation compound set, bead-based, flow cytometry, pilot screen (AID 588368;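 active means binding below the plate cutoff, the plate median minus 3 SD, with a reading above zero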;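 further: signal is the median channel fluorescence of bead-bound GFP antibody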); details: Protein G beads, DSG3-Fc, scFv-GFP binding, at 10 µM, hits give low values
[9] = Nile Red efflux blockade in pump-expressing yeast – validation compound set, multiplex, phenotypic, pilot screen (AID 588506;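 active means efflux inhibition above 0.42, the validation set average plus 4 SD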;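 further: Nile Red retained in cells so higher fluorescence means more efflux inhibition; 0 = negative control wells and 1 = enniatin B 25 µM full block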); details: S. cerevisiae pump-expressing triplex, Nile Red efflux flow cytometry; at 10 µM; hits give high values; the pumps come from Candida albicans
[10] = biological target: ATP-binding cassette sub-family B member 6 (Homo sapiens) (UniProt Q9NP58); experiment: blockers of ABCB6-driven porphyrin uptake – K562-ABCB6 cells, flow cytometry, validation set, pilot screen (AID 588550;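 active means inhibition above the screen-wide mean plus 3 SD, about 51%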;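 further: 0% = DMSO wells and 100% = benzethonium chloride 70 µM positive control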); details: K562-ABCB6 porphyrin accumulation, 1 h, at 10 µM, hits give high values
Sequence of ATP-binding cassette sub-family B member 6 (Homo sapiens) (Q9NP58 whole entry, looked up): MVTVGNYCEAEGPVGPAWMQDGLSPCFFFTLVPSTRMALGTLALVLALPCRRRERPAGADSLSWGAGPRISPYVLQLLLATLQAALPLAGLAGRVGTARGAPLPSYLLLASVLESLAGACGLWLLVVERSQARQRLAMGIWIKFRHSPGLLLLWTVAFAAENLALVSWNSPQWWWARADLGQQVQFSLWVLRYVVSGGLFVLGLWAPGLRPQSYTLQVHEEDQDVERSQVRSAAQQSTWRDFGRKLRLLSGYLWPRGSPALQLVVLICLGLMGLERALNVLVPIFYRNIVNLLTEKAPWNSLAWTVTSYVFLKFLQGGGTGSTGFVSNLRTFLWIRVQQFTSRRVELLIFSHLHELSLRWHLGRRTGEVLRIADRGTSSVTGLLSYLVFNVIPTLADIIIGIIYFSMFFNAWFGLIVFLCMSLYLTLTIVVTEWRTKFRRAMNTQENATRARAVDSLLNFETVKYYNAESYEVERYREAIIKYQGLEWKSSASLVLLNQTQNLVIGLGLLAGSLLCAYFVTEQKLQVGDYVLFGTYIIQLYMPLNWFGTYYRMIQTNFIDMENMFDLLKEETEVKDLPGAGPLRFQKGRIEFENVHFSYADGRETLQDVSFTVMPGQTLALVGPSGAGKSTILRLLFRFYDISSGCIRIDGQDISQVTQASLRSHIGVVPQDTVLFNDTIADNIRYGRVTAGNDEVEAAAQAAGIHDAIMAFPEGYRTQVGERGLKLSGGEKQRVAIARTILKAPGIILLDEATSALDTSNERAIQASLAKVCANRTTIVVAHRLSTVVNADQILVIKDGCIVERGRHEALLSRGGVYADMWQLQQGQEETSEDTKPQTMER

[11] = AML differentiation inducers, ER-HoxA9 marrow cells – cell-based, GFP/MAC1 double positive, flow cytometry, validation set, primary screen (AID 588685;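 active means differentiation response of at least 50%, scaled between solvent and reference control, from cells with both markers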;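 further: compound exposure lasts four days before antibody staining and flow analysis; 0% = DMSO wells and 100% = 5 µM fulvestrant positive control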); details: hits give high values, normalized: vehicle 0, fulvestrant 100

O=C(NCCN1CCN(c2ccccc2)CC1)c1cccc(Br)c1
inactive: GFP response, % of DMSO [1] 100% | inhibition [2] 17.1% | superoxide response (% of plate) [3] 104% | aptamer binding inhibition [4] 0% | response [5] -3.55% | inhibition [6] 13.8% | response [7] -7.18% | binding (% of control) [8] 103% | efflux inhibition (fraction of control) [9] 0.05 | inhibition [10] 6% | differentiation response [11] 11.5%

C[C@]12CCC(=O)C=C1[C@H](O)C[C@@H]1[C@@H]2[C@@H](O)C[C@@]2(C)[C@H]1CC[C@]2(O)C(=O)CO
inactive: GFP response, % of DMSO [1] 98.9% | inhibition [2] -10.5% | superoxide response (% of plate) [3] 98.9% | aptamer binding inhibition [4] 2% | response [5] 6.38% | inhibition [6] -21.5% | response [7] 1.8% | binding (% of control) [8] 104% | efflux inhibition (fraction of control) [9] -0.05 | inhibition [10] 3% | differentiation response [11] 5.67%

COc1ccc(C(=O)NCC2OCCc3ccccc32)cc1 (stereo not drawn)
inactive: GFP response, % of DMSO [1] 91.3% | inhibition [2] -2.27% | superoxide response (% of plate) [3] 92.6% | aptamer binding inhibition [4] 1% | response [5] -2.23% | inhibition [6] 7.24% | response [7] -0.15% | binding (% of control) [8] 103% | efflux inhibition (fraction of control) [9] -0.28 | inhibition [10] 4% | differentiation response [11] 2.46%
